Rows were chosen to be rich in hits. Some 6% of all compounds tested hit in one or more screens of this group.
D1 antag – blocks dopamine activation of the human D1 receptor; P21728; HEK293 TREx D1 cells, calcium flux, dopamine EC80; active compounds read low; activity change, negative = inhibition, % at 10 µM; actives 3.2% (n = 360,000); AID 504652; in the data active means activity change below about -30%
Target sequence (P21728 whole entry, looked up): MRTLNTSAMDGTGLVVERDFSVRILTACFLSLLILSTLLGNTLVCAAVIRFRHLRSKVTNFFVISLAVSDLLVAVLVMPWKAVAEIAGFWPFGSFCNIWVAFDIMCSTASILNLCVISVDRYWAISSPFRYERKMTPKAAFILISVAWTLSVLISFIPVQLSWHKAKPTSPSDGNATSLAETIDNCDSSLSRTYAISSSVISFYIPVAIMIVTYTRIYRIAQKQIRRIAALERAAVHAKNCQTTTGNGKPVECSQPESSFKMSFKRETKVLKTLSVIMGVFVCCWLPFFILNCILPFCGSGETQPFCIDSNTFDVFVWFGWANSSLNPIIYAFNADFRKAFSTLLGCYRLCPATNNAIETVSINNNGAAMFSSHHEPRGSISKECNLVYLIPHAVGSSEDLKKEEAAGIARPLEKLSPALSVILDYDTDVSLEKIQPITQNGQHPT
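Tetracycline-induced HEK293 Trex D1 cells, force-coupled to calcium, dye-loaded; compounds added and read 180 s, then EC80 dopamine added and calcium flux tracked kinetically another 180 s.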
D1 ag – activates the human D1 dopamine receptor; activation, % at 2 µM; P21728; actives 1% (n = 360,000); HEK293 T-REx D1 cells, calcium flux, agonist mode; in the data active means activation above about 30%
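Agonism was scored from calcium flux recorded over 180 s (1 read/s) after pintool compound addition, following a 10-cycle baseline. Cells were inducible force-coupled HEK293 TREx D1, plated overnight at 30 C and loaded with no-wash calcium dye.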
D3 ag – agonists of human D3 dopamine receptor; AID 652048; max activation, %; P35462; actives 0.58% (n = 410,000); D3R DiscoveRx beta-arrestin cells, luminescence, 90 min; in the data active means max activation above about 30%
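Agonist mode: compounds and dopamine controls were applied to plated cells for 90 min at 37 degrees C after an overnight attachment at 1500 cells/well. Luminescent read-out followed 30 - 60 minutes at room temperature with DiscoveRx detection reagent.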
D1 PAM – potentiators of human D1 dopamine receptor. potentiation, % at 10 µM. P21728. HEK293 TREx D1 cells, calcium flux, dopamine EC20 potentiation. actives 0.036% (n = 360,000); in the data active means potentiation above about 30%
DRD3 antagonist – D3 dopamine receptor (human) antagonism; P35462; D3R cells, DiscoveRx beta-arrestin luminescence, antagonist mode; active compounds read low; max response, negative = inhibition, %; actives 2.5% (n = 360,000); AID 652054; in the data active means max response below about -50%; inconclusive means no clear call, values can overlap the other calls
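Cells expressing the human receptor were seeded at 1500 cells/well, incubated overnight at 37 degrees C in 5% CO2, then exposed to library compounds with dopamine controls for 90 minutes at 37 degrees C before luminescent detection.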
Of the large screens only hits and unclear results are named; the others gave an inactive call; ! = repeats disagree.

c1cc2[nH]snc2c2nc(C3CC3)nc12	D3 ag 34
Cn1c(-c2cccc(Br)c2)cnc1NCc1ccccc1O	D1 antag -35
CC(C)(C)c1ccc(S(=O)(=O)NCc2nc3cccnc3n2Cc2ccccc2Cl)cc1	none (no result: DRD3 antagonist)
O=C(NCCCN1CCN(c2ccc(F)cc2)CC1)NC12CC3CC(CC(C3)C1)C2	DRD3 antagonist -81.8
c1cncc(CNc2ncnc3ccc(-c4ccco4)cc23)c1	D1 antag -76.9 (no result: D3 ag, DRD3 antagonist)
O=C1c2ccccc2C(=O)N1Cc1ccccn1	D1 antag -37
O=[N+]([O-])c1ccc(NCCNc2ccc(Cl)nn2)cc1	DRD3 antagonist -74
Cc1ccc(C)c(C(=O)NCCN(C)C)c1	none
COc1cccc(C(=O)Nc2nc3nc(C)c(Cc4ccccc4)c(=O)n3[nH]2)c1	none (no result: DRD3 antagonist)
Cc1ccc(CNC(=O)CCCCCn2c(=O)c3sccc3n(CC(=O)C(C)(C)C)c2=O)cc1	none (no result: DRD3 antagonist)
CC(C)CC1C(C#N)=C(N)SC(N)=C1C#N	D1 ag 38
CCc1ccc(NC(=O)c2nc(S(=O)(=O)Cc3ccccc3)ncc2Cl)cc1	D1 antag -64 (no result: D3 ag, DRD3 antagonist)
CC1CCn2c(nc3cc(C(=O)NCc4ccc(OC(C)C)cc4)ccc32)C1 (centres undefined)	none (no result: DRD3 antagonist)
O=C(CC(c1cccs1)N1Cc2ccccc2C1=O)Nc1cccc(F)c1 (centres undefined)	none (no result: DRD3 antagonist)
O=S(=O)(Nc1ccc(O)c(NS(=O)(=O)c2ccccc2)c1)c1ccccc1	none
COc1cc(OC)c(N(C)C(=O)Cn2ncc3c([nH]c4ccccc43)c2=O)cc1Cl	none (no result: DRD3 antagonist)
C(=C\c1ccccc1)/CN1CCN(C(c2cccc3ccccc23)c2nnnn2Cc2ccccc2)CC1 (centres undefined)	DRD3 antagonist inconclusive (no result: D1 antag, D1 ag, D1 PAM)
CCCOCc1cc(CN2CCN(c3cccc(Cl)c3)CC2)c(O)c2ncccc12	none (no result: DRD3 antagonist)
CCS(=O)(=O)c1ncc(Cl)c(C(=O)Nc2ccc(S(=O)(=O)N3CCC(C)CC3)cc2)n1	D1 antag -66, DRD3 antagonist -61
N#Cc1ccc(NC(=O)c2ccc3c(c2)nnn3C2CCCC2)cc1	none (no result: DRD3 antagonist)
COCCNC(=O)CCCn1c(SCC(=O)c2ccc(Br)cc2)nc2c(sc3ccccc32)c1=O	none (no result: DRD3 antagonist)
COc1ccc(CCNC(=O)C(=O)NCC2OCCN2S(=O)(=O)c2ccc3c(c2)OCCO3)cc1OC (centres undefined)	D1 antag -75
Cc1cc2c(=O)n(CC(=O)N3CCN(c4ccccc4)CC3)cnc2s1	none
CCN(CC)S(=O)(=O)c1ccc2c(c1)c(=O)c(C(=O)N1CCN(c3ccc(OC)cc3)CC1)cn2C	none (no result: DRD3 antagonist)
Nc1c2c(nc3ccc(Br)cc13)N(Cc1ccccc1)CC2	DRD3 antagonist -59
COc1ccc(N2CCN(C(=O)COC(=O)CNC(=O)c3ccc(C)cc3)CC2)cc1	none
COc1ccc(C(=O)N(Cc2cc(OC)c(OC)c(OC)c2)C2CCS(=O)(=O)C2)cc1Cl (centres undefined)	none (no result: DRD3 antagonist)
FC(F)(F)Oc1ccccc1C(c1nnnn1Cc1ccccc1)N1CCN(C/C=C/c2ccccc2)CC1 (centres undefined)	DRD3 antagonist -65.6 (no result: D1 antag, D1 ag, D1 PAM)
CCC(=O)N1c2ccc(S(=O)(=O)NCc3ccc(F)cc3)cc2CC1C (centres undefined)	D1 antag -33 (no result: DRD3 antagonist)
CN1CCS/C1=C/C=C1/SC(=S)N(Cc2ccccc2)C1=O	D1 ag 55, DRD3 antagonist inconclusive
COc1ccc(-c2nc(/C=C3\C(C)=Nc4ccccc43)c(O)o2)cc1	D1 ag 33
CC(Oc1ccc2ccc(=O)oc2c1)C(=O)NC(Cc1c[nH]c2ccc(O)cc12)C(=O)O (centres undefined)	D1 antag -87
Cc1nnc(SCC(=O)NCC2COc3ccccc3O2)s1 (centres undefined)	D1 antag -31
Cc1ccc(NC(=O)c2ccc(-n3c(C)nnc3C)cc2)cc1F	none (no result: DRD3 antagonist)
COC(=O)/C=C/c1ccc(-n2cncn2)cc1	none
Cn1c(=O)c2[nH]c(Cc3cccc4ccccc34)nc2n(C)c1=O	D3 ag 35.5 (no result: D1 antag, D1 ag, D1 PAM)
CCN(C(=O)c1c(C)oc2ncnc(N3CCCCC3)c12)c1cc(C)ccc1C	none (no result: DRD3 antagonist)
O=C(CCC1CCN(C(=O)c2ccco2)CC1)NCc1ccc(F)cc1	D1 antag -50
Cc1ccc(OCCNc2ccc(C(F)(F)F)cc2[N+](=O)[O-])cc1	none
COc1ccc(/C=N/NC(=O)CNS(=O)(=O)c2ccccc2)cc1	D1 antag -38
CC1=C/C(=N\NC(=S)Nc2cccnc2)CC(C)(C)C1	DRD3 antagonist -51
COC(=O)c1ccc(Cl)cc1NC(=O)N1CC=C(c2c[nH]c3ccccc23)CC1	none (no result: DRD3 antagonist)
CCOc1ccc(CNc2nc3nc(C)c(Cc4ccccc4)c(=O)n3[nH]2)cc1	none (no result: DRD3 antagonist)
Cc1ccc(/C=N/NC(=O)c2nnn(-c3nonc3N)c2-c2ccc3c(c2)OCO3)s1	D1 ag 49, D1 PAM 36
CCC1Nc2ncnc(N3CCCCC3)c2N(Cc2ccc(Cl)cc2)C1=O (centres undefined)	DRD3 antagonist -65! (no result: D1 antag, D1 ag, D1 PAM)
CCC(=O)c1ccc(OCC(O)CN2CCOCC2)cc1 (centres undefined)	none
OC1(c2ccc(Cl)cc2)CCN(Cc2cn[nH]c2-c2ccc(F)cc2)CC1	DRD3 antagonist -98
O=C(c1cccc(Cl)c1)N1CCN(Cc2ccc3c(c2)OCO3)CC1	none
CCn1nnc2cc(C(=O)Nc3cccc(Cl)c3C)ccc21	none (no result: DRD3 antagonist)
CN1CCS/C1=C/C=C1\SC(=S)N(CC(=O)O)C1=O	D1 ag 42
CCOc1ccc(NC(=O)NCc2cccn2Cc2ccccc2)cc1	none (no result: DRD3 antagonist)
O=C(CN1CCN(c2ccccn2)CC1)N1c2ccccc2Sc2ccc(C(F)(F)F)cc21	DRD3 antagonist -62
CC(C)c1nc(SCC(=O)Nc2ccc(N3CCOCC3)cc2)c2ccccc2n1	none
Cc1ccc(-n2cc(-c3ccccc3)c3c(=O)[nH]cnc32)cc1	D1 antag -66
CNC(=O)/C(C#N)=C/c1cn(CC(=O)NCc2ccco2)c2ccccc12	none
C=CCN1C(=O)C2(NNc3ccccc3O2)c2ccccc21 (centres undefined)	D1 ag 44.8
O=C(c1cc(COc2ccc(F)cc2Cl)on1)N1CCN(C2CCCC2)CC1	D1 antag -44.2
COc1ccc(CCNC(=O)CCS(=O)(=O)c2cc(Br)cc3c2N(C(C)=O)CC3)cc1OC	none (no result: DRD3 antagonist)
CNC(=O)Nc1ccc2snnc2c1	none (no result: D1 PAM)
O=C(O)CSCCc1ccccn1	D1 antag -82

Screens: PubChem, National Center for Advancing Translational Sciences (NCATS)
